Data on 29 compounds can be found in the supplement of paper PMC9177965.

Assay [1] concerns HT29 RNF43 G659fs (RNF43 659mut, CRISPR-edited). In words: cell viability activity relative to DMSO (negative = inhibition); higher = more viable cells (less growth inhibition). Conditions: 5 µM; 96 h. As to the method: (§1)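 Broad Repurposing Library primary screen at a single dose of 5 uM. HT29 sg-Ctrl and HT29 RNF43 G659fs CRISPR-edited isogenic cells were seeded at 2500 cells/well in 384-well plates in duplicate and treated for 96 h. Viability was read by CellTiter-Glo and reported as % activity relative to DMSO, with MG132 as the positive control (negative = growth inhibition).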

Assay [2] deals with HT29 sg-Ctrl (RNF43 wildtype). The description is as above. Particulars: 5 µM; 96 h. The method, then:
as §1

Turning to `CO[C@@H](C(=O)N1Cc2[nH]nc(NC(=O)c3ccc(N4CCN(C)CC4)cc3)c2C1)c1ccccc1`, the results for the cell viability activity in assay [1] and in assay [2] were -62% and -55.5%, respectively.

`COc1ccc2c(c1)c(C1=C(c3c[nH]c4ccccc34)C(=O)NC1=O)cn2CCCN(C)C`: the figures for the cell viability activity in assay [1] and in assay [2] were -75.2% and -88.9%, respectively.

Turning to `COc1ccc2[nH]c(C(=O)c3ccccc3)cc2c1`, the cell viability activity is -61.7% in assay [1] and -55.7% in assay [2].

On to `COC(=O)Nc1ccc(-c2nc(N3CCOCC3)c3cnn(C4CCN(Cc5cccnc5)CC4)c3n2)cc1`, for which the figures for the cell viability activity in assay [1] and in assay [2] were -55.8% and -48.1%, respectively.

Take `C[C@@H](C(=O)O)c1ccc(-c2ccccc2)c(F)c1`: the cell viability activity in assay [1] was -68.9%; in assay [2], -70.3%.

`CCCCCCCC(=O)N[C@H](CN1CCCC1)[C@H](O)c1ccc2c(c1)OCCO2`: the cell viability activity in assay [1] is -40.1%; in assay [2], -40.4%.

In the case of `CC[C@@H](C)Nc1cc(C(=O)N[C@H]2C[C@H]3CC[C@@H](C2)N3c2ccc(C(=O)C3CC3)cn2)c(C)cc1C(N)=O`, the cell viability activity in assay [1] was -85.8%; in assay [2], -84.4%.

`Cn1cnc2c(F)c(Nc3ccc(Br)cc3Cl)c(C(=O)NOCCO)cc21`: the cell viability activity in assay [1] is -71.6%; in assay [2], -70.6%.

As to `CCNCCCNCCCCNCCCNCC`, the cell viability activity in assay [1] is -31%; in assay [2], -43.8%.

For `CCC(=O)N1CCN(c2ccc(-n3c(=O)ccc4cnc5ccc(-c6cnc7ccccc7c6)cc5c43)cc2C(F)(F)F)CC1`, the cell viability activity was -56.6% in assay [1] and -34.6% in assay [2].

For the compound `CN(C)c1ccc(C(=O)NCCCCCCC(=O)NO)cc1`, the results for the cell viability activity in assay [1] and in assay [2] were -84.4% and -82%, respectively.

With `CC(C)c1cc(C(C)C)c(-c2csc(N(CCN(C)C)Cc3cccnc3)n2)c(C(C)C)c1`, the cell viability activity was -24% in assay [1] and -63.4% in assay [2].

With `COC(=O)C1=C(C)NC(C)=C(C(=O)OCCCN2CCC(c3ccccc3)(c3ccccc3)CC2)[C@@H]1c1cccc([N+](=O)[O-])c1`, the cell viability activity was -65.6% in assay [1] and -91.4% in assay [2].

For `CC(NCCC(c1ccccc1)c1ccccc1)c1ccccc1` (stereo not drawn), the cell viability activity in assay [1] was -64.5%; in assay [2], -69.7%.

Take `CCN(c1cc(C#CCN2CCOCC2)cc(C(=O)NCc2c(C)cc(C)[nH]c2=O)c1C)[C@H]1CC[C@H](N(C)CCOC)CC1`: the values for the cell viability activity in assay [1] and in assay [2] were -37.5% and -35.6%, respectively.

With `NC(=NC1C2CC3CC(C2)CC1C3)Nc1ccc(I)cc1` (stereo not drawn), the cell viability activity in assay [1] was -49.5%; in assay [2], -69.8%.

On to `OCCN1CCN(CCCN2c3ccccc3Sc3ccc(Cl)cc32)CC1`, for which the cell viability activity in assay [1] was -53.2%; in assay [2] it was -90.5%.

`c1cncc(CN2CCC(n3ncc4c(N5CCOCC5)nc(-c5ccc6[nH]ccc6c5)nc43)CC2)c1`: the figures for the cell viability activity in assay [1] and in assay [2] were -74.3% and -75.2%, respectively.

On to `O=C(/C=C/c1ccc(CN(CCO)CCc2c[nH]c3ccccc23)cc1)NO`, for which the cell viability activity in assay [1] is -95.4%; in assay [2], -92.2%.

In the case of `CC(C)n1nc(-c2ccc3oc(N)nc3c2)c2c(N)ncnc21`, the results for the cell viability activity in assay [1] and in assay [2] were -74.9% and -52.5%, respectively.

Take `COc1cc(-c2ncn(/C=C/C(=O)OC(C)C)n2)cc(C(F)(F)F)c1`: the figures for the cell viability activity in assay [1] and in assay [2] were -69.7% and -76.9%, respectively.

`C/C(=C\c1csc(C)n1)[C@@H]1C[C@@H]2O[C@]2(C)CCC[C@H](C)[C@H](O)[C@@H](C)C(=O)C(C)(C)[C@@H](O)CC(=O)N1`: the values for the cell viability activity in assay [1] and in assay [2] were -42.8% and -38.1%, respectively.

With `N#Cc1cc2c(OCC(O)CN3CCN(C(c4ccccc4)c4ccccc4)CC3)cccc2[nH]1` (stereo not drawn), the cell viability activity in assay [1] was -23.9%; in assay [2], -20.5%.

Regarding `O=C(O)c1ccc(-n2nc(-c3ccccc3O)nc2-c2ccccc2O)cc1`, the figures for the cell viability activity in assay [1] and in assay [2] were -27.9% and -27.1%, respectively.

With `CCOc1cc2ncc(C#N)c(Nc3ccc(OCc4cccc(F)c4)c(Cl)c3)c2cc1NC(=O)/C=C/CN(C)C`, the cell viability activity was -30.8% in assay [1] and -28.1% in assay [2].

For `c1ccc2c(-c3cnn4cc(-c5ccc(N6CCNCC6)cc5)cnc34)ccnc2c1`, the values for the cell viability activity in assay [1] and in assay [2] were -95.2% and -95.7%, respectively.

Take `Cc1ccc(C(=O)Nc2cccc(C(F)(F)F)c2)cc1Nc1nc(-c2cccnc2)nc2c1cnn2C`: the cell viability activity is -36.8% in assay [1] and -24.4% in assay [2].

`NC(=O)N1CCC(CC(=O)N2CCC([C@H]3c4ncc(Br)cc4CCc4cc(Cl)cc(Br)c43)CC2)CC1`: the cell viability activity in assay [1] is -51%; in assay [2], -56.6%.

For the compound `NCCCCNCCCN`, the cell viability activity was -26.8% in assay [1] and -2.46% in assay [2].
